ATXN2 expr inh: reduces ATXN2 reporter expression in HEK-293 cells; HEK-293 ATXN2-luciferase reporter, luminescence, 24 h; 360,000 compounds, 0.72% hits; Potency, µM (titrated, usually from 57 µM), for inactives: at the highest dose activity change, negative = inhibition, actives largely listed as inhibitors; AID 1745845; note: potency is the fitted concentration of half-maximal effect; % is set by controls: 0 for no effect and ±100 for the full control effect; nearly all actives have a fitted effect of over 55% in size
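qHTS (up to 57 uM final) was run with 24 h compound exposure of reporter cells at 37 °C. Each well was multiplexed: SteadyGlo luminescence measured ATXN2-luciferase expression after a fluorogenic Gly-Phe-AFC viability readout (25 uM final).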
Six1-Eya2 blk: Six1/Eya2 interaction inhibition; AlphaScreen GST-Six1/His-Eya2 binding, biochemical; active compounds read low; activity change, % (concentration not given with the values); Q15475+O00167; 360,000 compounds, 0.56% hits; in the data active = activity change below about -65%; inconclusive = mostly about -30% to -63%; note: % is set by controls: 0 for no effect and ±100 for the full control effect
Target sequence (O00167 whole entry, looked up): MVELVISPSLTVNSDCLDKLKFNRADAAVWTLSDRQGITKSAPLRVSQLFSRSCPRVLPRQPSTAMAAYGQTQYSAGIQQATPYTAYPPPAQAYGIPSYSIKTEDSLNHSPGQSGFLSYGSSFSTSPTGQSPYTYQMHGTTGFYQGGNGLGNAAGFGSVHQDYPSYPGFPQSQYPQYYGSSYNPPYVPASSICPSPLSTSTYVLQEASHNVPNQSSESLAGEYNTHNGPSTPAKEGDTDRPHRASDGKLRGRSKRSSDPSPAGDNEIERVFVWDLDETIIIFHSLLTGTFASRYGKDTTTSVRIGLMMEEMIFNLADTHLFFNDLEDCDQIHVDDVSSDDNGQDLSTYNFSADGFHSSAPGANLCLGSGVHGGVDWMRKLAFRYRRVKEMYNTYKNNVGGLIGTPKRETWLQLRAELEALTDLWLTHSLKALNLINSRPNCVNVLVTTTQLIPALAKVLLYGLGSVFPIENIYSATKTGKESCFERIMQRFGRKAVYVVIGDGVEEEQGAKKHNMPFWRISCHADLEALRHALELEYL
Target sequence (Q15475 whole entry, looked up): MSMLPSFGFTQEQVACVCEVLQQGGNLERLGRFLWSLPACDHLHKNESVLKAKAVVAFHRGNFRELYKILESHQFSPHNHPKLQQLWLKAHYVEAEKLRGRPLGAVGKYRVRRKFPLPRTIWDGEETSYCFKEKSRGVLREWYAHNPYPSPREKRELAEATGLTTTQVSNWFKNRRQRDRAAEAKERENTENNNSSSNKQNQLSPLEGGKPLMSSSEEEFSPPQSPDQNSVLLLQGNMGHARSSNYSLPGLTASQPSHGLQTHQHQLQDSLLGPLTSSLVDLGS
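Compounds are tested against tagged Six1 and Eya2 proteins bridged by glutathione donor and nickel acceptor beads; after a one-hour incubation at 37 °C without light, AlphaScreen emission is recorded.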
CtBP-E1A blk: CtBP/E1A binding inhibition; 340,000 compounds, 0.49% hits; AID 651724; activity change, % (concentration not given with the values); AlphaScreen GST-E1A/His-CtBP binding, 1536-well; active compounds read low; in the data active = activity change below about -65%; inconclusive = mostly about -30% to -63%; note: % is set by controls: 0 for no effect and ±100 for the full control effect
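In 5 uL wells, 23 nL compound meets equimolar GST-E1A and His-CtBP (5X stock 125 nM each) for 2 h, 37 °C. Beads (5X, 50 ug/mL) then 1 h, 37 °C, dark.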
TGFb SMAD3 inh: blocks TGF-b signaling. HepG2 CAGA-GFP TGF-b/SMAD3 reporter, GFP fluorescence, 18 h; TGF-beta stimulated, 500 pg/mL final. Potency, µM (top dose mostly 46.1 µM), for inactives: at the top dose activity, negative = inhibition, most hits filed as inhibitors. 410,000 compounds, 1.2% hits; note: potency is the fitted concentration of half-maximal effect; % is set by controls: 0 for no effect and ±100 for the full control effect; nearly all actives have a fitted effect of over 65% in size
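GFP signal (ex488/em500-530) from TGF-beta-stimulated HEPG2 CAGA-GFP cells, 500 pg/mL final, 18 h at 37 degrees C in DMEM plus 1% FBS, normalized to unstimulated and DMSO-stimulated controls.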
ATXN viability: reduces viability in counter-screen for ATXN expression inhibitors. 400,000 compounds, 0.49% hits. S2 cells (HEK-293 line with an ATXN2-luciferase reporter) viability, CellTiter-Fluor protease fluorescence, 24 h. AID 651635. Potency, µM (top dose mostly 56.7 µM), actives largely listed as cytotoxic; note: potency is the fitted concentration of half-maximal effect; nearly all actives have a fitted effect of over 40% in size
HepG2 viability: kills HepG2 cells in TGF-b inhibitor counter-screen; 410,000 compounds, 0.76% hits; Potency, µM (doses to about 46.1 µM), without a hit: at the highest dose activity change, negative = cytotoxicity, usual class: cytotoxic; HepG2 CAGA-GFP viability, ATP luminescence, 18 h; note: potency is the fitted concentration of half-maximal effect
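CellTiter-Glo luminescence gave cytotoxicity after 18 hours at 37 degrees C. The cells were HepG2 CAGA-GFP in 1% FBS DMEM, stimulated with 500 pg/mL TGF-beta after compound addition. %Activity was normalised to no-cell wells (complete cell-killing) and DMSO (no toxicity), and curves were fitted and classified.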
Numbers without * were called inactive; i = inactive; ? = inconclusive; · = no result shown. Sampled rows, rich in hits. Any-hit rate of the full collection: about 2.8%. Unless noted, calls come from the whole dose curve; as a rule, active = well fitted curve in the direction sought with a large enough effect; inconclusive = small, poorly fitted or top-dose-only effect, or another doubt; inactive = no such curve, though single readings can be large; an effect the other way counts as inactive or inconclusive.

SMILES	ATXN2 expr inh	Six1-Eya2 blk	CtBP-E1A blk	TGFb SMAD3 inh	ATXN viability	HepG2 viability
CCc1c(C2(O)CCCCC2)[nH]c2cc(C(F)(F)F)ccc12	?	0	2	?	32µM*	14µM*
O=[N+]([O-])c1ccc(O)c(/C=N/Nc2ccc(Cl)nn2)c1	?	-82*	-91*	?	?	-44%
CC(C)(C)n1ncc2c(=O)n(Cc3cc(Cl)ccc3Cl)cnc21	·	·	·	-8%	·	-5%
COc1ccc(-c2[nH]ncc2CN2CCCC(C(=O)c3ccc(OC)cc3OC)C2)cc1 (configuration not stated)	·	-3	-2	-3%	i	0%
CC(=Cc1ccccc1)C=C1SC(=S)N(CC(=O)O)C1=O	41%	·	·	·	·	·
C=C(C)C(=O)OCC(O)CO (configuration not stated)	5%	·	·	·	i	·
CN(C)CCCNC(=O)/C(=C/c1ccc(-c2ccc([N+](=O)[O-])cc2)o1)NC(=O)c1ccccc1	-36%	14	-9	-24%	i	-15%
CCCN(CCC)C(=O)Cn1c(=O)n(-c2ccc(C)c(C)c2)c(=O)c2c3c(sc21)CCCCC3	7%	·	·	-8%	i	5%
CCN1CCN(c2cc(N3CCN(C(=O)c4ccco4)CC3)c3c4c(onc24)-c2ccccc2C3=O)CC1	-32%	?	?	0%	?	25µM*
O=c1ccc(N=Nc2ccccc2)ccc1O	?	?	?	-25%	13µM*	18µM*
C[C@]12C=CC(=O)C=C1CC[C@@H]1[C@@H]2[C@@H](O)C[C@@]2(C)[C@@H]1CC[C@]2(O)C(=O)CO	-4%	·	·	·	·	·
CC[N+]1(CC(=O)c2ccc(Br)cc2)CCCCC1	·	·	·	-5%	·	-20%
Cc1cccc(OCC(=O)NCC2(N3CCN(C)CC3)CCCCC2)c1	·	·	·	0%	·	2%
COc1cc(/C=N\NC(=O)c2sc(N)nc2C)cc(OC)c1OC	49%	-82*	-84*	-16%	i	-18%
CC1COc2ccccc2N1S(=O)(=O)c1ccc(Cl)cc1 (configuration not stated)	-18%	2	-66*	-18%	i	9%
Cc1nonc1C(=O)N/N=C/c1ccc(O)cc1O	?	-90*	·	-28%	i	-41%
NC(c1csc(NC(=O)Nc2cccc(Cl)c2)n1)C1CCCCC1 (configuration not stated)	?	25	10	?	28µM*	-105%
O=C(Nc1cccc(OC(F)(F)F)c1)C1Cc2c(-c3ccccc3Oc3ccccc3)ccnc2O1 (configuration not stated)	-24%	1	0	11µM*	i	-32%
O=C(CN1CC(c2ccccc2)CC1=O)N/N=C/c1cc(Br)ccc1O (configuration not stated)	14µM*	-84*	-90*	-12%	i	2%
COc1ccc(CCC(C)NCCc2ccc(Cl)cc2Cl)cc1 (configuration not stated)	·	-4	·	?	·	16µM*
Cn1ccnc1C(=O)Cc1ccc([N+](=O)[O-])cc1	7%	2	-85*	?	?	-27%
CCC[C@@H]1C[C@@H](C(=O)N[C@@H]([C@H]2O[C@H](SC)[C@H](OP(=O)(O)O)[C@@H](O)[C@H]2O)[C@H](C)Cl)N(C)C1	·	·	·	·	i	·
Cc1[nH]c2c(C)cccc2c1CCNC(=O)c1ccc2c(c1[N+](=O)[O-])C(=O)c1ccccc1C2=O	-12%	-65*	-92*	?	?	-15%
CCNC(=S)N1CCN(c2ccccn2)CC1	5%	0	0	-2%	i	3%
